According to PubChem BioAssay AID1159580 (chemical genetic matrix, 2015):
About 2,000 (36%) of roughly 5,500 compounds were called active. Another 18% or so got no clear call; they are omitted. No stated cut-off is given here; in the data, active means normalized growth mostly below about 0.91 (no sharp cut-off); inconclusive means no clear call, values can overlap the other calls; inactive means mostly above about 0.92. This is one part of the list.

Experiment: chemical genetic growth profiling, strain panel (AID 1159580);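 further: tested at 20 µM; growth read once vehicle control cultures reached saturation at 30 °C; 1 = growth at the plate median or of vehicle wells; lower values mean less growth of the strain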
Details: growth OD

Measured: normalized growth

Cc1cc(=O)oc2cc(O)c(O)cc12
inactive: S. cerevisiae deletion strains, locus YJR043C, strain POL32, hits give low values 0.964 | S. cerevisiae deletion strains, locus YJR066W, strain TOR1, hits give low values 0.913 | S. cerevisiae deletion strains, locus YKL009W, strain mrt4, hits give low values 0.922 | S. cerevisiae deletion strains, locus YKL068W, hits give low values 1.01 | S. cerevisiae deletion strains, locus YKL085W, strain MDH1 (second series), hits give low values 1.02 | S. cerevisiae deletion strains, locus YKL085W, strain MDH1, hits give low values 1.02 | S. cerevisiae deletion strains, locus YKL160W, strain elf1, hits give low values 1 | S. cerevisiae deletion strains, locus YKL190W, strain CNB1, hits give low values 1.01 | S. cerevisiae deletion strains, locus YKR001C, strain vps1, hits give low values 0.934 | S. cerevisiae deletion strains, locus YKR026C, strain gcn3, hits give low values 0.994 | S. cerevisiae deletion strains, locus YKR091W, strain srl3, hits give low values 0.981 | S. cerevisiae deletion strains, locus YLL001W, strain dnm1, hits give low values 0.995 | S. cerevisiae deletion strains, locus YLL026W, hits give low values 0.989 | S. cerevisiae deletion strains, locus YLL041C, strain sdh2, hits give low values 0.986 | S. cerevisiae deletion strains, locus YLR027C, strain aat2, hits give low values 0.976 | S. cerevisiae deletion strains, locus YLR039C, strain RIC1, hits give low values 0.945 | S. cerevisiae deletion strains, locus YLR058C, strain SHM2, hits give low values 0.99 | S. cerevisiae deletion strains, locus YLR102C, strain apc9, hits give low values 1.01 | S. cerevisiae deletion strains, locus YLR113W, strain HOG1, hits give low values 0.954 | S. cerevisiae deletion strains, locus YLR221C, strain rsa3, hits give low values 0.986 | S. cerevisiae deletion strains, locus YLR258W, strain gsy2, hits give low values 1 | S. cerevisiae deletion strains, locus YLR262C, strain YPT6 (second series), hits give low values 0.962 | S. cerevisiae deletion strains, locus YLR262C, strain YPT6, hits give low values 1.01 | S. cerevisiae deletion strains, locus YLR268W, strain sec22, hits give low values 0.983 | S. cerevisiae deletion strains, locus YLR320W, strain mms22, hits give low values 0.987 | S. cerevisiae deletion strains, locus YLR330W, strain CHS5, hits give low values 1 | S. cerevisiae deletion strains, locus YLR342W, strain FKS1 (second series), hits give low values 0.992 | S. cerevisiae deletion strains, locus YLR342W, strain FKS1, hits give low values 1.01 | S. cerevisiae deletion strains, locus YLR357W, strain rsc2, hits give low values 1.01 | S. cerevisiae deletion strains, locus YLR370C, strain arc18, hits give low values 0.982 | S. cerevisiae deletion strains, locus YLR371W, strain rom2, hits give low values 1 | S. cerevisiae deletion strains, locus YLR384C, strain iki3, hits give low values 0.993 | S. cerevisiae deletion strains, locus YLR418C, strain cdc73, hits give low values 0.939 | S. cerevisiae deletion strains, locus YML016C, strain PPZ1, hits give low values 0.994 | S. cerevisiae deletion strains, locus YML032C, strain rad52, hits give low values 0.965 | S. cerevisiae deletion strains, locus YML120C, strain ndi1, hits give low values 1 | S. cerevisiae deletion strains, locus YML124C, strain tub3, hits give low values 1.01 | S. cerevisiae deletion strains, locus YMR058W, strain fet3, hits give low values 0.989 | S. cerevisiae deletion strains, locus YMR078C, strain ctf18, hits give low values 1 | S. cerevisiae deletion strains, locus YMR125W, strain sto1, hits give low values 1.04 | S. cerevisiae deletion strains, locus YMR129W, hits give low values 1 | S. cerevisiae deletion strains, locus YMR205C, strain PFK2, hits give low values 1.02 | S. cerevisiae deletion strains, locus YMR223W, strain ubp8, hits give low values 0.951 | S. cerevisiae deletion strains, locus YMR231W, strain pep5, hits give low values 0.998 | S. cerevisiae deletion strains, locus YMR307W, strain GAS1, hits give low values 1.01 | S. cerevisiae deletion strains, locus YNL067W, strain RPL9B, hits give low values 0.994 | S. cerevisiae deletion strains, locus YNL071W, strain lat1, hits give low values 0.988 | S. cerevisiae deletion strains, locus YNL128W, strain TEP1, hits give low values 1.01 | S. cerevisiae deletion strains, locus YNL183C, strain NPR1, hits give low values 0.902 | S. cerevisiae deletion strains, locus YNL209W, strain ssb2, hits give low values 1 | S. cerevisiae deletion strains, locus YNL233W, strain BNI4, hits give low values 0.961 | S. cerevisiae deletion strains, locus YNL248C, strain rpa49, hits give low values 0.941 | S. cerevisiae deletion strains, locus YNL250W, strain rad50, hits give low values 1.02 | S. cerevisiae deletion strains, locus YNL271C, strain bni1, hits give low values 0.993 | S. cerevisiae deletion strains, locus YNL298W, strain CLA4, hits give low values 0.961 | S. cerevisiae deletion strains, locus YNL307C, strain MCK1, hits give low values 0.989 | S. cerevisiae deletion strains, locus YNL322C, strain KRE1 (second series), hits give low values 0.995 | S. cerevisiae deletion strains, locus YNR049C, strain mso1, hits give low values 0.989 | S. cerevisiae deletion strains, locus YNR052C, strain pop2, hits give low values 0.974 | S. cerevisiae deletion strains, locus YOL006C, strain TOP1, hits give low values 0.805 | S. cerevisiae deletion strains, locus YOL012C, strain htz1 1.25 | S. cerevisiae deletion strains, locus YOL147C, strain pex11, hits give low values 0.993 | S. cerevisiae deletion strains, locus YOR001W, strain rrp6, hits give low values 0.967 | S. cerevisiae deletion strains, locus YOR061W, strain CKA2, hits give low values 1 | S. cerevisiae deletion strains, locus YOR069W, strain VPS5, hits give low values 1.01 | S. cerevisiae deletion strains, locus YOR070C, strain gyp1, hits give low values 0.99 | S. cerevisiae deletion strains, locus YOR080W, strain dia2, hits give low values 0.975 | S. cerevisiae deletion strains, locus YOR083W, strain WHI5, hits give low values 0.978 | S. cerevisiae deletion strains, locus YOR106W, strain vam3, hits give low values 0.993 | S. cerevisiae deletion strains, locus YOR136W, strain idh2, hits give low values 1 | S. cerevisiae deletion strains, locus YOR144C, strain elg1, hits give low values 1 | S. cerevisiae deletion strains, locus YOR184W, strain ser1, hits give low values 0.88 | S. cerevisiae deletion strains, locus YOR231W, strain MKK1, hits give low values 0.904 | S. cerevisiae deletion strains, locus YOR265W, strain rbl2, hits give low values 0.989 | S. cerevisiae deletion strains, locus YOR270C, strain vph1, hits give low values 0.893 | S. cerevisiae deletion strains, locus YOR290C, strain snf2, hits give low values 0.937 | S. cerevisiae deletion strains, locus YOR316C, strain cot1, hits give low values 1 | S. cerevisiae deletion strains, locus YPL051W, strain arl3, hits give low values 0.987 | S. cerevisiae deletion strains, locus YPL078C, strain atp4, hits give low values 0.992 | S. cerevisiae deletion strains, locus YPL106C, strain sse1, hits give low values 0.978 | S. cerevisiae deletion strains, locus YPL240C, strain hsp82, hits give low values 0.994 | S. cerevisiae deletion strains, locus YPL256C, strain CLN2, hits give low values 0.936 | S. cerevisiae deletion strains, locus YPR119W, strain clb2, hits give low values 1.01 | S. cerevisiae deletion strains, locus YPR141C, strain kar3, hits give low values 1.02 | S. cerevisiae deletion strains, locus YPR163C, strain tif3, hits give low values 1.02 | S. cerevisiae deletion strains, locus YPR167C, strain met16, hits give low values 0.981 | S. cerevisiae deletion strains, strain wtn01, hits give low values 0.988 | S. cerevisiae strains, strain wild type, hits give low values 1.01
